From PMC7862700, “An all-to-all approach to the identification of sequence-specific readers for epigenetic DNA modifications on cytosine” come the findings set out here.

Assay in all cases: DAPPL (digital affinity profiling via proximity ligation, sequencing); 10 mM Tris-HCl pH 7.5, 50 mM NaCl, 1 mM DTT, 4% glycerol, room temperature, 30 min; GST-TFs on glutathione beads, 16-mer random dsDNA library, 0.1% formaldehyde crosslink after washing; high values mean tight binding
One assay concerns the target T1, FEV (Homo sapiens, UniProt Q99581 1-238).
T1 sequence: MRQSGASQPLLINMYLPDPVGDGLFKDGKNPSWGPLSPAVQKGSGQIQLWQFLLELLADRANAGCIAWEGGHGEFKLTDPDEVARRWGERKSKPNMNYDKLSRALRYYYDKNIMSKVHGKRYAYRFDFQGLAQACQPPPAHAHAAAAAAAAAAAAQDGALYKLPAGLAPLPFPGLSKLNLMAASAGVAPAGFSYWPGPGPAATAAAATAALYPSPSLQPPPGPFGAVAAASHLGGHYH
As to conditions: protein: recombinant; tags: N-terminal GST; dsDNA, one strand shown. The method, boiled down: (§1)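 Sequencing on an Illumina NextSeq500 followed washing, crosslinking with 0.1% formaldehyde, proximity ligation (BsaI/T4 ligase, 1 h, 37 °C) and PCR amplification of pools that had been incubated for 30 min at room temperature with 200 nmole of a random double-stranded 16-mer DNA library in Tris/NaCl/DTT/glycerol buffer. Each pool held DNA-barcoded human transcription factors, expressed in yeast as GST fusions and captured on glutathione beads, plus a tag-only sample. Binding signal is a hexamer's read frequency for a factor divided by its frequency in the tag-only sample.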

In the next assay the target is ETV5 (Homo sapiens, UniProt P41161 1-510). As to conditions: protein: recombinant; tags: N-terminal GST; dsDNA, one strand shown. The method, boiled down:
as §1

A further assay concerns the target HSF1 (Homo sapiens, UniProt Q00613 1-529). As to conditions: protein: recombinant; tags: N-terminal GST; chain copies: 3; dsDNA, one strand shown. The method, boiled down:
as §1

In another assay the target is T2, SPIC (Homo sapiens, UniProt Q8N5J4 1-248).
T2 sequence: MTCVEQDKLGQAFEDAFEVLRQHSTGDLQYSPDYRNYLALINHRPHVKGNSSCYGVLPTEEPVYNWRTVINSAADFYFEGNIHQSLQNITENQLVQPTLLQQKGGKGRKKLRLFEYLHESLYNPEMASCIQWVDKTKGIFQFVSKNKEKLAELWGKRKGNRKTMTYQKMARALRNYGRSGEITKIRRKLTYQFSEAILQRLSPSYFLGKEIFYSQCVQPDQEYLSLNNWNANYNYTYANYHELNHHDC
As to conditions: protein: recombinant; tags: N-terminal GST; dsDNA, one strand shown. The method, boiled down: as §1

For a further assay, the target named is ELF4 (Homo sapiens, UniProt Q99607 1-663). As to conditions: protein: recombinant; tags: N-terminal GST; dsDNA, one strand shown. In a few lines:
as §1

In another assay the target is T3, ELK4 (Homo sapiens, UniProt P28324-2 1-405).
T3 sequence: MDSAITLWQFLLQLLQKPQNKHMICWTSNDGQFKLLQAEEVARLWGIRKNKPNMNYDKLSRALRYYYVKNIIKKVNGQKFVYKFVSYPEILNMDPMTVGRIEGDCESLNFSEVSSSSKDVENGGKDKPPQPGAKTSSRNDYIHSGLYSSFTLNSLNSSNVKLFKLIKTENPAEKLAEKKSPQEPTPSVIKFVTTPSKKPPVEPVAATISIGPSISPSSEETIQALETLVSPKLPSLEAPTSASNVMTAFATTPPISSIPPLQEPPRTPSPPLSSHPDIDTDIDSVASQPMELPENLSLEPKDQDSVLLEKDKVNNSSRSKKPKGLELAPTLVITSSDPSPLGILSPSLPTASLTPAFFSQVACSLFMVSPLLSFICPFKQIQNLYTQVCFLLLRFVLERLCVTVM
As to conditions: protein: recombinant; tags: N-terminal GST; dsDNA, one strand shown. In a few lines: as §1

The next assay concerns the target T4, ETV2 (Homo sapiens, UniProt O00321 1-342).
T4 sequence: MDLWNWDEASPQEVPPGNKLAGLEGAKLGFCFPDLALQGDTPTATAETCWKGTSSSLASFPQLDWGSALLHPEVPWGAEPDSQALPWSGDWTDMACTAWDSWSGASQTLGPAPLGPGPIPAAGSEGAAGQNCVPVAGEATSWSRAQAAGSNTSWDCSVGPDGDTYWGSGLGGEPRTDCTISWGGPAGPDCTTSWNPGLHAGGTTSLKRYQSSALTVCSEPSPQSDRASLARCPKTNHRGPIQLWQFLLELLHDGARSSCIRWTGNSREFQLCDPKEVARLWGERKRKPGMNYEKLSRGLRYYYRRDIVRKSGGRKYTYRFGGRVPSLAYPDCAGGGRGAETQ
As to conditions: protein: recombinant; tags: N-terminal GST; dsDNA, one strand shown. The method, boiled down:
as §1

For another assay, the target named is T5, ELF3 (Homo sapiens, UniProt P78545 1-371).
T5 sequence: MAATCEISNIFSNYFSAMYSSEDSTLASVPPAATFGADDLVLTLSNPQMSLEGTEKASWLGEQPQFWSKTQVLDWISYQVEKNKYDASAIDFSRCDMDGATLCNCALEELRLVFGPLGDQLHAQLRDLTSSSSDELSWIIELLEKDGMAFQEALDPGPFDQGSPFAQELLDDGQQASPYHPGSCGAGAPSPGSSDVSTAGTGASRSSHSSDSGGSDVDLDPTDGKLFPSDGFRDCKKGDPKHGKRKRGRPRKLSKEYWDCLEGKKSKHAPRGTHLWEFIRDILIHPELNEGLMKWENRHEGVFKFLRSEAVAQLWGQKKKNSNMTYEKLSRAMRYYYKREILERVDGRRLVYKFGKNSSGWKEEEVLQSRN
As to conditions: protein: recombinant; tags: N-terminal GST; dsDNA, one strand shown. The method, boiled down: as §1

Another assay addresses CRX (Homo sapiens, UniProt O43186 1-299). As to conditions: protein: recombinant; tags: N-terminal GST; dsDNA, one strand shown. The method, boiled down:
as §1

The target of the next assay is ETV1 (Homo sapiens, UniProt P50549 1-477). As to conditions: protein: recombinant; tags: N-terminal GST; dsDNA, one strand shown. The method, boiled down: as §1
Another assay deals with T6, ERF (Homo sapiens, UniProt P50548 1-548).
T6 sequence: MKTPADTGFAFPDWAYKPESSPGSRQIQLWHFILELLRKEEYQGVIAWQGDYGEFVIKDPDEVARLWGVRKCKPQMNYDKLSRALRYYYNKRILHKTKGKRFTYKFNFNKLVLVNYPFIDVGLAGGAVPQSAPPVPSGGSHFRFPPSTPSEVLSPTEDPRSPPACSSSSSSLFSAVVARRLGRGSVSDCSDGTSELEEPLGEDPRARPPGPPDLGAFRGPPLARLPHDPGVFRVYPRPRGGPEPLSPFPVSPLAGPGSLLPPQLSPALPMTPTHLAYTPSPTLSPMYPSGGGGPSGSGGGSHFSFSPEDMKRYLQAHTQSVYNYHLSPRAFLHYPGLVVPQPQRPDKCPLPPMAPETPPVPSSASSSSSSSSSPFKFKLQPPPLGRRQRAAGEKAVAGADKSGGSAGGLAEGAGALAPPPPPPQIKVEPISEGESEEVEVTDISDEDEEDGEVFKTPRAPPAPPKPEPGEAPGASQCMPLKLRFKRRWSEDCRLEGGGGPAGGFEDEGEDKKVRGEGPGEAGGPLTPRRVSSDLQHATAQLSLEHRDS
As to conditions: protein: recombinant; tags: N-terminal GST; dsDNA, one strand shown. In a few lines: as §1

The next assay addresses T7, ETV3L (Homo sapiens, UniProt Q6ZN32 1-361).
T7 sequence: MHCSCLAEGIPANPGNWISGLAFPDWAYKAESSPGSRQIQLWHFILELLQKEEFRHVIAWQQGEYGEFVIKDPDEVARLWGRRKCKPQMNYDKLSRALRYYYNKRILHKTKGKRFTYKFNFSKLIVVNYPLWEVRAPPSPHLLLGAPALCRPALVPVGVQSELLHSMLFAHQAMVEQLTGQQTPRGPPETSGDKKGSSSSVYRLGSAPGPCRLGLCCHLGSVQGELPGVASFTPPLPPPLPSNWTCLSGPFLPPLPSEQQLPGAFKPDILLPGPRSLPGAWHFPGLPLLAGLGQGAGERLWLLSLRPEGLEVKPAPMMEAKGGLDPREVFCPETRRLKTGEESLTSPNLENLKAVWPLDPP
As to conditions: protein: recombinant; tags: N-terminal GST; dsDNA, one strand shown. In a few lines: as §1

Another assay concerns the target T8, ETS2 (Homo sapiens, UniProt P15036 1-469).
T8 sequence: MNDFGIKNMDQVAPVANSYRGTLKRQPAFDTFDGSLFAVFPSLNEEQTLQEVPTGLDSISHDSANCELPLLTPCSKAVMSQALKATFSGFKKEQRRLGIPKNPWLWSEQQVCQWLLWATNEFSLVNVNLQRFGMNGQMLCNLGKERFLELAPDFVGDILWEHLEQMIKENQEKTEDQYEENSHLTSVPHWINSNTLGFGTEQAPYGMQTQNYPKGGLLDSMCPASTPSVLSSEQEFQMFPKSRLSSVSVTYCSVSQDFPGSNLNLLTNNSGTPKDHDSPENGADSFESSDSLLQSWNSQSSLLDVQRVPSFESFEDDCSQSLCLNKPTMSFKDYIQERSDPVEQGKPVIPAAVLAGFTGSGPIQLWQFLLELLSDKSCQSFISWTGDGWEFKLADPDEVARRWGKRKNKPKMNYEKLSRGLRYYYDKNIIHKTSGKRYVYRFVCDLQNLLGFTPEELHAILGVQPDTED
As to conditions: protein: recombinant; tags: N-terminal GST; dsDNA, one strand shown. In a few lines:
as §1

A further assay concerns the target T9, SPDEF (Homo sapiens, UniProt O95238 1-335).
T9 sequence: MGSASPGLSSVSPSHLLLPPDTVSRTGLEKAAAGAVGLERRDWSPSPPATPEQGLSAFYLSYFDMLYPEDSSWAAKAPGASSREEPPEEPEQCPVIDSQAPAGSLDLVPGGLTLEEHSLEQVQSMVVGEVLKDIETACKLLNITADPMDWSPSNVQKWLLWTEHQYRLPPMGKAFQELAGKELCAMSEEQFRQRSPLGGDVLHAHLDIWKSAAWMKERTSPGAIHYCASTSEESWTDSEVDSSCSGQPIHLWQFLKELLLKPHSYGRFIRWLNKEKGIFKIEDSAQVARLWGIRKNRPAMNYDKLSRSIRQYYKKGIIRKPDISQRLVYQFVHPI
As to conditions: protein: recombinant; tags: N-terminal GST; dsDNA, one strand shown. In a few lines:
as §1

In the next assay the target is T10, ETV7 (Homo sapiens, UniProt Q9Y603 1-341).
T10 sequence: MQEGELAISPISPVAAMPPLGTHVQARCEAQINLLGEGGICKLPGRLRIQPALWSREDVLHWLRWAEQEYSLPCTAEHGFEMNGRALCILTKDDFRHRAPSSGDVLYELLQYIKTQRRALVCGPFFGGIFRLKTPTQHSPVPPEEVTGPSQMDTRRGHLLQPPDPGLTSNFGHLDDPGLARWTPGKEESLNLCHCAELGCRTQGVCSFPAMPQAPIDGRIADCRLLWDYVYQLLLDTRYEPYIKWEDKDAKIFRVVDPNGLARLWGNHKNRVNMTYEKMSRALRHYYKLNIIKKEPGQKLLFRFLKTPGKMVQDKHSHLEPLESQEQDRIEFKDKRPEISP
As to conditions: protein: recombinant; tags: N-terminal GST; dsDNA, one strand shown. The method, boiled down: as §1

The next assay concerns the target T11, ELF5 (Homo sapiens, UniProt Q9UKW6-2 1-255).
T11 sequence: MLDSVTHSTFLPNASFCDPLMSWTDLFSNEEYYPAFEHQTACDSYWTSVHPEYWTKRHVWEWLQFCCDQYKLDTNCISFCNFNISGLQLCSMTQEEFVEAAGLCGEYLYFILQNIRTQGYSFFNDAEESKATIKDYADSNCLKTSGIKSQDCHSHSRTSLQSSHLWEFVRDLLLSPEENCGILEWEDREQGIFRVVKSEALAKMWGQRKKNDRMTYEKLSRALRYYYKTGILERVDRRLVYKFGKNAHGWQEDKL
As to conditions: protein: recombinant; tags: N-terminal GST; dsDNA, one strand shown. The method, boiled down: as §1

A further assay has as its target T12, ETV3 (Homo sapiens, UniProt P41162-2 1-143).
T12 sequence: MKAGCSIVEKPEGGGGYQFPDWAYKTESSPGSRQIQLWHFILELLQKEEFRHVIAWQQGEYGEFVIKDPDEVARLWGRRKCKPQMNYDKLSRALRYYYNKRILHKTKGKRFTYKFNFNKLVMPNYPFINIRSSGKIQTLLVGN
As to conditions: protein: recombinant; tags: N-terminal GST; dsDNA, one strand shown. In a few lines:
as §1

The next assay has as its target ETV6 (Homo sapiens, UniProt P41212 1-452). As to conditions: protein: recombinant; tags: N-terminal GST; dsDNA, one strand shown. In a few lines: as §1

HSF1, sequence (Q00613 whole entry): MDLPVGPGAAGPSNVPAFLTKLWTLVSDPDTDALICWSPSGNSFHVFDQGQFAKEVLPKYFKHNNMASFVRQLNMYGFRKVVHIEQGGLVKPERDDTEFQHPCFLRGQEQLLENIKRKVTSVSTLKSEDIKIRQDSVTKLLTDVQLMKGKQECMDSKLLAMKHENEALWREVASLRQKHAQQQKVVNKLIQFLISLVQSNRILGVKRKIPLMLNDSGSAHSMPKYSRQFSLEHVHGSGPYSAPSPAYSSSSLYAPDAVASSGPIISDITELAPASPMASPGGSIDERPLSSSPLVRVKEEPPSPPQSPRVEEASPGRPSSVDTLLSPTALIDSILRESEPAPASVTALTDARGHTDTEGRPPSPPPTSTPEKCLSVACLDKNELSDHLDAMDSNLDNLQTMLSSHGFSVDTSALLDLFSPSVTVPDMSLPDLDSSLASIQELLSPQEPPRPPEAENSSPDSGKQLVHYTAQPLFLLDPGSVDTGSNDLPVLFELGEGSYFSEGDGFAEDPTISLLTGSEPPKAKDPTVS
ETV1, sequence (P50549 whole entry): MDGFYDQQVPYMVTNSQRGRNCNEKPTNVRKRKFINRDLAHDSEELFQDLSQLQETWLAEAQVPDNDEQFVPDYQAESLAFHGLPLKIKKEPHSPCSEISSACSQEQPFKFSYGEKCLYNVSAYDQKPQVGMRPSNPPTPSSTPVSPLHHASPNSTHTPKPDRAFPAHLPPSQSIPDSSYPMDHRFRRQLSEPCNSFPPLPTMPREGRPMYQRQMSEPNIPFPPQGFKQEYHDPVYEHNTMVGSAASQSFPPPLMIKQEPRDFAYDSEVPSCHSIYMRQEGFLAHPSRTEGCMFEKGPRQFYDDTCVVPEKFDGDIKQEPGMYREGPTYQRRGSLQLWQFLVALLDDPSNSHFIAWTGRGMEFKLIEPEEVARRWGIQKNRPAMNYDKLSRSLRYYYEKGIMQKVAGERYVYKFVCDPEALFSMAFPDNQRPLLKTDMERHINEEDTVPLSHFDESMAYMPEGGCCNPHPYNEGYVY
CRX, sequence (O43186 whole entry): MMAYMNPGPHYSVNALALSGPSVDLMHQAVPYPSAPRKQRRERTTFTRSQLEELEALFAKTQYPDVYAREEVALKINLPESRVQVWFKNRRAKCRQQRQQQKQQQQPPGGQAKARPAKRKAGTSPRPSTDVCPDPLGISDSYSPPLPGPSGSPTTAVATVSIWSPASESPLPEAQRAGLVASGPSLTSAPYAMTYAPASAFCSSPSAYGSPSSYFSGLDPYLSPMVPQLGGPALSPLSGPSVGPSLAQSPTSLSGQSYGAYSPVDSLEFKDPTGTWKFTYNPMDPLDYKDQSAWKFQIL
ETV5, sequence (P41161 whole entry): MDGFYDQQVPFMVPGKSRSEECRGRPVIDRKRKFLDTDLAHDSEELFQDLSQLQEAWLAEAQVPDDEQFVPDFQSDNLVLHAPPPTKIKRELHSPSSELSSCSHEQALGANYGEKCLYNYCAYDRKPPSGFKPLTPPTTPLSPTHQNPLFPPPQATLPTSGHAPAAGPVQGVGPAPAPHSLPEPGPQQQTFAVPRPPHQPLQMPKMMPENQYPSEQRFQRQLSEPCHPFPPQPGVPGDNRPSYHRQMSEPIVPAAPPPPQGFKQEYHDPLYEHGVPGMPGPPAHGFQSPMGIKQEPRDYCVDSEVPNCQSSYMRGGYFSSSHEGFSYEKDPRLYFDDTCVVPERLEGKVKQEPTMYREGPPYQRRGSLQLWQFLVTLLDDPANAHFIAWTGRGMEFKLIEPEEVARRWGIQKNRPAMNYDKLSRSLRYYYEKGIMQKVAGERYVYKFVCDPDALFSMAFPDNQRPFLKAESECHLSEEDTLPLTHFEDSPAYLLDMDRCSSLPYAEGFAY
ETV6, sequence (P41212 whole entry): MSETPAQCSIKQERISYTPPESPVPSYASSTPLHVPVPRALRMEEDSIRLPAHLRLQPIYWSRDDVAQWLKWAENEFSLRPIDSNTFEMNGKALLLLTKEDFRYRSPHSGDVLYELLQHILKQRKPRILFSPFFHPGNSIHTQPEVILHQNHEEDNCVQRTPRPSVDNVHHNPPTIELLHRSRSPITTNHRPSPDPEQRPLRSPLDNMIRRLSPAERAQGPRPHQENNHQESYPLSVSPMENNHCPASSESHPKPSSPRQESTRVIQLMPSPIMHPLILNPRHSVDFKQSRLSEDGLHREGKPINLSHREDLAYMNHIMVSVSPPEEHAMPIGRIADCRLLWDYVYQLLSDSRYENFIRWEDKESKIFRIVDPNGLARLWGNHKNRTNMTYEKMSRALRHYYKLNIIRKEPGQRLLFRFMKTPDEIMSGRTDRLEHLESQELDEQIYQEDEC
ELF4, sequence (Q99607 whole entry): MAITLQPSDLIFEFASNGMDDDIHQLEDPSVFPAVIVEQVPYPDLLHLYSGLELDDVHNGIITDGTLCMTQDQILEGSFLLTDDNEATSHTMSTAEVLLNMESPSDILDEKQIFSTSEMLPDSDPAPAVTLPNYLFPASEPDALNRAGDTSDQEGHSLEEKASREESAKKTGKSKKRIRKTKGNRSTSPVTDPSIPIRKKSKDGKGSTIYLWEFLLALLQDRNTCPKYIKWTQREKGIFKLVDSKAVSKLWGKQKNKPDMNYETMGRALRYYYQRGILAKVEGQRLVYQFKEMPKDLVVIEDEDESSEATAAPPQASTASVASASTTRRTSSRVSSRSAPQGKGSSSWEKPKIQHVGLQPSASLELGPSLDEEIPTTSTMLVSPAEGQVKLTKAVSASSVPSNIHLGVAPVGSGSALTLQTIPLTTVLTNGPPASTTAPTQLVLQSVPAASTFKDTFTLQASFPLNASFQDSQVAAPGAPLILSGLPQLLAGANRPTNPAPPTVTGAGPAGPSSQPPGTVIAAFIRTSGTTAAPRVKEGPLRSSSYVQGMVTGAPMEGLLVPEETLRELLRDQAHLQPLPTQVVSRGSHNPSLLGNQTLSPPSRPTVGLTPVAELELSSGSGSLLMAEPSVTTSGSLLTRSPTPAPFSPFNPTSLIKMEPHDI

As for AAATCC, the binding signal with FEV is 2.56 fold enrichment (6-mer frequency, TF over GST control); with ETV5 it was 1.64 fold enrichment (6-mer frequency, TF over GST control); in the assay with HSF1 it was 1.9 fold enrichment (6-mer frequency, TF over GST control); in the assay with SPIC, 1.5 fold enrichment (6-mer frequency, TF over GST control); with ELF4 it was 1.51 fold enrichment (6-mer frequency, TF over GST control); with ELK4, 1.47 fold enrichment (6-mer frequency, TF over GST control). Also, the binding signal with ETV2 was 1.45 fold enrichment (6-mer frequency, TF over GST control); in the assay with ELF3, 1.34 fold enrichment (6-mer frequency, TF over GST control); with CRX, 2.53 fold enrichment (6-mer frequency, TF over GST control); in the assay with ETV1, 1.58 fold enrichment (6-mer frequency, TF over GST control); in the assay with ERF, 1.48 fold enrichment (6-mer frequency, TF over GST control); with ETV3L, 1.47 fold enrichment (6-mer frequency, TF over GST control). Also, the binding signal with ETS2 is 1.62 fold enrichment (6-mer frequency, TF over GST control); in the assay with SPDEF, 2.08 fold enrichment (6-mer frequency, TF over GST control); with ETV7, 1.61 fold enrichment (6-mer frequency, TF over GST control); with ELF5 it was 1.75 fold enrichment (6-mer frequency, TF over GST control); with ETV3, 1.49 fold enrichment (6-mer frequency, TF over GST control); with ETV6, 1.6 fold enrichment (6-mer frequency, TF over GST control).
